Source: PubChem BioAssay (Tox21)
A number with no mark means an inactive call. Records with an inconclusive call do not appear. Entries that show only a call come without a potency. Active and inactive are the calls of the source. Unless noted, calls follow the shape of the dose curve; as a rule, active = well fitted curve in the direction sought with a large enough effect in the repeat runs; inconclusive = weak or mixed curves; inactive = no such curve, though single readings can be large; an effect the other way counts as inactive or inconclusive.

Assays:
[1] = A CellTox Green Cytotoxicity Assay to monitor cytotoxicity in HEK293 cells - 32 hour (AID 1224881); also: nearly all actives have a fitted effect of over 40% in size; also: potency is read from the fitted curve at half-maximal effect
Summary of the method: (§1)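 Each value comes from one timepoint of a single continuous run in which HEK293 cells with CellTox Green were exposed to compound for up to 40 h at 37 C, dye fluorescence rising with cell death.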

[2] = A CellTox Green Cytotoxicity Assay to monitor cytotoxicity in HepG2 cells - 0 hour (AID 1224882); also: nearly all actives have a fitted effect of over 35% in size; also: potency is read from the fitted curve at half-maximal effect
Summary of the method: (§2)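 Continuous culture of HepG2 cells with a membrane-impermeant DNA dye; rising fluorescence marks dead cells. Compound exposure lasted up to 40 h at 37 C, with reads every 8 h from 0 h.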

[3] = A CellTox Green Cytotoxicity Assay to monitor cytotoxicity in HepG2 cells - 32 hour (AID 1224883); also: nearly all actives have a fitted effect of over 50% in size; also: potency is read from the fitted curve at half-maximal effect
Summary of the method: as §2

[4] = A CellTox Green Cytotoxicity Assay to monitor cytotoxicity in HEK293 cells - 8 hour (AID 1224884); also: nearly all actives have a fitted effect of over 35% in size; also: potency is read from the fitted curve at half-maximal effect
Summary of the method: as §1

[5] = qHTS RealTime-Glo MT Cell Viability Assay in HepG2 cells - 16 hour (AID 1224885); also: nearly all actives have a fitted effect of over 50% in size; also: potency is read from the fitted curve at half-maximal effect
Summary of the method: (§3)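 HepG2 cells were seeded at 600 cells/well together with NanoLuc luciferase and a cell-permeant prosubstrate, preincubated 5 h at 37 C/5% CO2, then pin-dosed with compounds in DMSO. Nonlytic luminescence from viable cells was read at each time point.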

[6] = A CellTox Green Cytotoxicity Assay to monitor cytotoxicity in HEK293 cells - 16 hour (AID 1224888); also: nearly all actives have a fitted effect of over 35% in size; also: potency is read from the fitted curve at half-maximal effect
Summary of the method: as §1

[7] = qHTS RealTime-Glo MT Cell Viability Assay in HepG2 cells - 0 hour (AID 1224889); also: nearly all actives have a fitted effect of over 50% in size; also: potency is read from the fitted curve at half-maximal effect
Summary of the method: as §3

[8] = qHTS assay to identify small molecule antagonists of the estrogen receptor alpha (ER-alpha) signaling pathway using the BG1 cell line in the presence of 0.1 nM 17-beta-estradiol - cell viability counter screen (AID 1259241); also: nearly all actives have a fitted effect of over 40% in size; also: potency is read from the fitted curve at half-maximal effect
Summary of the method: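 VM7Luc4E2, 4,000 cells/well, phenol red-free medium + 10% charcoal-stripped FBS; 24 hr plating; cpd + 0.1 nM E2 final, 22 hr 37C/5% CO2; CellTiter-Fluor 30 min, fluorescence.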

[9] = qHTS assay to identify small molecule phospholipidosis (PLD) inducers (AID 1259344; active = well fitted curve in the direction sought with a large enough effect; an effect the other way counts as inactive or inconclusive)
Summary of the method: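 HepG2 cells on collagen I, attached 4 h at 37 C, were co-treated with compound and LipidTOX Red dye for 24 h at 37 C, then fixed with paraformaldehyde plus Hoechst 33342 and imaged by high-content microscopy for phospholipid accumulation.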

[10] = qHTS assay to identify small molecule HDAC inhibitors (AID 1259364); also: top concentration of the series differs between compounds; nearly all actives have a fitted effect of over 45% in size
Summary of the method: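 Endogenous HDAC class I/II activity was measured in wild-type HCT-116 cells by HDAC-Glo luminescence after 2 h compound treatment.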

[11] = qHTS assay to identify small molecule HDAC inhibitors - cell viability counter screen (AID 1259365); also: series mostly up to about 92 µM; nearly all actives have a fitted effect of over 50% in size
Summary of the method: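 Luminescence from CellTiter-Glo, developed 30min at room temperature, reports viability of wild-type HCT-116 cells treated 2hr with compounds at 37 C and 5% CO2 after overnight plating.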

[12] = qHTS assay to identify small molecule agonists of the sonic hedgehog signaling (Shh) pathway - cell viability counter screen (AID 1259366); also: nearly all actives have a fitted effect of over 50% in size; also: potency is read from the fitted curve at half-maximal effect
Summary of the method: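 Cytotoxicity counter screen run in the same wells as the Shh reporter assay. NIH/3T3 cells carrying a Gli1 response element–driven luciferase were treated with DMSO-dissolved compounds for 24hr, and live-cell protease activity was measured with CellTiter-Fluor.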

[13] = qHTS assay to identify small molecule antagonists of the sonic hedgehog signaling (Shh) pathway - cell viability counter screen (AID 1259367); also: nearly all actives have a fitted effect of over 55% in size; also: potency is read from the fitted curve at half-maximal effect
Summary of the method: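 NIH/3T3-derived Gli1-Luc reporter cells (2,000 per well) rested 4 hr at 37 C, then received DMSO compounds plus conditioned medium. After 23 hr of treatment, CellTiter-Fluor was added for 1 hr at 37C and fluorescence read.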

[14] = qHTS assay to identify small molecule agonists of the sonic hedgehog signaling (Shh) pathway (AID 1259368; calls by dose curve;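 also: NIH/3T3-derived 3T3Gli1-Luc cells carrying a stable Gli1-driven firefly luciferase reporter; series mostly up to about 92 µM; nearly all actives have a fitted effect of over 15% in size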)
Summary of the method: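 Luminescent signal was taken as a measure of Gli1-controlled luciferase expression in stably transfected NIH/3T3-derived cells that had been treated for 24 hr with compounds delivered in DMSO.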

[15] = qHTS RealTime-Glo MT Cell Viability Assay in HEK293 cells - 24 hour (AID 1224886); also: nearly all actives have a fitted effect of over 50% in size; also: potency is read from the fitted curve at half-maximal effect
Summary of the method: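 HEK293 cells were seeded at 600 cells/well together with NanoLuc luciferase and cell-permeant prosubstrate, preincubated 5 h at 37 C/5% CO2, then given compound in DMSO by pintool. Luminescence from viable-cell prosubstrate reduction was read repeatedly over 40 h.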

[16] = qHTS RealTime-Glo MT Cell Viability Assay in HEK293 cells - 8 hour (AID 1224887); also: nearly all actives have a fitted effect of over 50% in size; also: potency is read from the fitted curve at half-maximal effect
Summary of the method: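 qHTS format; HEK293 cells with NanoLuc/prosubstrate reagent, 37 C/5% CO2 for 5 h pre-dosing; compounds 23 nL in DMSO; luminescence at each time point reflects viable cells.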

[17] = A CellTox Green Cytotoxicity Assay to monitor cytotoxicity in HepG2 cells - 8 hour (AID 1224890); also: nearly all actives have a fitted effect of over 45% in size; also: potency is read from the fitted curve at half-maximal effect
Summary of the method: as §2

[18] = qHTS assay to identify small molecule antagonists of the androgen receptor (AR) signaling pathway using the MDA cell line in the presence of 0.5 nM R1881 - cell viability counter screen (AID 1259242); also: nearly all actives have a fitted effect of over 45% in size; also: potency is read from the fitted curve at half-maximal effect
Summary of the method: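 Fluorescence from CellTiter-Fluor, which reports protease activity of live cells, was read 30 min after reagent addition to MDA-kb2 cells that had been incubated 16 hr with compound and 0.5 nM R1881.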

[19] = target: Androgen receptor (Homo sapiens) (UniProt P10275); experiment: qHTS assay to identify small molecule antagonists of the androgen receptor (AR) signaling pathway using the MDA cell line in the presence of 0.5 nM R1881 (AID 1259243); also: nearly all actives have a fitted effect of over 50% in size; also: potency is read from the fitted curve at half-maximal effect
Summary of the method: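 Inhibition of R1881 (0.5 nM final) induced reporter signal was measured in human MDA-kb2 cells; note the MMTV promoter also responds to GR. Exposure lasted 16 hr at 37C.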

[20] = target: Estrogen receptor (Homo sapiens) (UniProt P03372); experiment: qHTS assay to identify small molecule antagonists of the estrogen receptor alpha (ER-alpha) signaling pathway using the BG1 cell line in the presence of 0.1 nM 17-beta-estradiol (AID 1259244); also: nearly all actives have a fitted effect of over 50% in size; also: potency is read from the fitted curve at half-maximal effect
Summary of the method: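 Quantitative high-throughput screen in VM7Luc4E2 cells: compound plus 0.1 nM E2 (final), 22 h, 37C, 5% CO2; ONE-Glo added, 30 min room temperature, luminescence measured.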

Sequence of Androgen receptor (Homo sapiens) (P10275 whole entry, looked up): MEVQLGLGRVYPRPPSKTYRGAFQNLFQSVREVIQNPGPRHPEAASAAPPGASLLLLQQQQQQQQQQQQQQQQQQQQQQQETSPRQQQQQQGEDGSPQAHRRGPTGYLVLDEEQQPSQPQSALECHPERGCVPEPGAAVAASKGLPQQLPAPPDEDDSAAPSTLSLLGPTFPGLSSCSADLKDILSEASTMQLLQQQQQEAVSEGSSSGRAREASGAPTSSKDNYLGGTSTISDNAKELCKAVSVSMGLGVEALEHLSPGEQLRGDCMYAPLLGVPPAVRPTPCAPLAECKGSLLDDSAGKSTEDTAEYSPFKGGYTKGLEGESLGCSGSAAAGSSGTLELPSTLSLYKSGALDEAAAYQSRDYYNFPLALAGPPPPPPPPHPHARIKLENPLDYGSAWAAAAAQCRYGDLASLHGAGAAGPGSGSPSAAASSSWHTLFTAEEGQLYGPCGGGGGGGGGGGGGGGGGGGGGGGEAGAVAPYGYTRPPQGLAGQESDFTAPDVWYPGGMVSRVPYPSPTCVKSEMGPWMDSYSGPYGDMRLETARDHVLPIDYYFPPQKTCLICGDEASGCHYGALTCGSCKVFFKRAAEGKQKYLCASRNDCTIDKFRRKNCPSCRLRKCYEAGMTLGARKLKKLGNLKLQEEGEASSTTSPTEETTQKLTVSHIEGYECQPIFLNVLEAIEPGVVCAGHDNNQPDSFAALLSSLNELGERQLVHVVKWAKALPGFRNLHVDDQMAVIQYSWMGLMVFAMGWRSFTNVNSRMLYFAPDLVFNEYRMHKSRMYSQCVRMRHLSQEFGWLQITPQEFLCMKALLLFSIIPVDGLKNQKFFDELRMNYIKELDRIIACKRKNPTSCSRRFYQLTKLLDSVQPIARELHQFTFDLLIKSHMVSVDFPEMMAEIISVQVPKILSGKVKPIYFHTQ
Sequence of Estrogen receptor (Homo sapiens) (P03372 whole entry, looked up): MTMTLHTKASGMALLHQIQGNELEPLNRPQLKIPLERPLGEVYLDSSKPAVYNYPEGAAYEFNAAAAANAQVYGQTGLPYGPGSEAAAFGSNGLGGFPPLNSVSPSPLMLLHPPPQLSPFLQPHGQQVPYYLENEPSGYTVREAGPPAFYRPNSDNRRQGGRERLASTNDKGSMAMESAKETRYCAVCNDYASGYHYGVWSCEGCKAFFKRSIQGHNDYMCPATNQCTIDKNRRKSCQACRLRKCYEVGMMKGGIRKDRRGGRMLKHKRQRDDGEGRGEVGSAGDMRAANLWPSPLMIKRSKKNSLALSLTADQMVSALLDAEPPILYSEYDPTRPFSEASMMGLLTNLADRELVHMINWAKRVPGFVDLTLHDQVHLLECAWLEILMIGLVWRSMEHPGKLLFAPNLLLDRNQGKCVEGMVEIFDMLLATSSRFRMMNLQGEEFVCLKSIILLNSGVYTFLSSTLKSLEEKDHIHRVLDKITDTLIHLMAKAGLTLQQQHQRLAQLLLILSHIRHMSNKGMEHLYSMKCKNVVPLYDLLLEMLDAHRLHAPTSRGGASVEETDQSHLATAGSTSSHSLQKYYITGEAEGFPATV

Row | Structure (SMILES) | Potency [1] | Potency [2] | Potency [3] | Potency [4] | Potency [5] | Potency [6] | Potency [7] | Potency [8] | Potency [9] | Potency [10] | Potency [11] | Potency [12] | Potency [13] | Potency [14] | Potency [15] | Potency [16] | Potency [17] | Potency [18] | Potency [19] | Potency [20]
1 | CC1=C(C(=O)OC(C)C)C(c2cccc([N+](=O)[O-])c2)C(C(=O)OC2CN(C(c3ccccc3)c3ccccc3)C2)=C(N)N1 (stereo unspecified) | inactive | inactive | 23.9 µM (active) | inactive | 21.3 µM (active) | inactive | inactive | inactive | inactive | inactive | inactive | 23.7 µM (active) | 26.6 µM (active) | inactive | – | – | – | – | – | –
2 | [Cl][Bi]([Cl])([c]1ccccc1)([c]1ccccc1)[c]1ccccc1 | 24.4 µM (active) | inactive | 6.13 µM (active) | 43.4 µM (active) | – | 43.4 µM (active) | – | 12.1 µM (active) | – | inactive | inactive | 0.108 µM (active) | 0.136 µM (active) | inactive | 3.07 µM (active) | 21.7 µM (active) | 15.4 µM (active) | 27.1 µM (active) | 13.6 µM (active) | 4.83 µM (active)
3 | CCOC(=O)O[C@]1(C(=O)OCCl)CC[C@H]2[C@@H]3CCC4=CC(=O)C=C[C@]4(C)[C@H]3[C@@H](O)C[C@@]21C | inactive | inactive | inactive | inactive | – | inactive | 3.38 µM (active) | inactive | inactive | inactive | inactive | inactive | inactive | inactive | – | inactive | inactive | inactive | – | –
4 | OCCN(CCO)c1nc(N2CCCCC2)c2nc(N(CCO)CCO)nc(N3CCCCC3)c2n1 | 19 µM (active) | 23.9 µM (active) | 23.9 µM (active) | 21.3 µM (active) | inactive | – | inactive | – | inactive | inactive | inactive | – | – | inactive | – | – | 23.9 µM (active) | – | – | –
5 | C/C=C1/C(=O)C[C@H]2[C@@H]3CCC4=CC(=O)CC[C@]4(C)[C@H]3CC[C@]12C | inactive | inactive | 48.8 µM (active) | inactive | – | inactive | 0.435 µM (active) | inactive | – | inactive | inactive | – | inactive | inactive | 48.8 µM (active) | 24.5 µM (active) | inactive | inactive | – | –
6 | Nc1ccc2cc(S(=O)(=O)O)cc(O)c2c1N=Nc1ccccc1C(F)(F)F | inactive | inactive | inactive | inactive | – | – | inactive | 30.6 µM (active) | – | inactive | inactive | – | – | – | inactive | inactive | inactive | – | – | –
7 | NNC(=O)c1cccc(C(=O)NN)c1 | inactive | inactive | inactive | inactive | – | inactive | inactive | inactive | – | inactive | inactive | – | inactive | inactive | inactive | inactive | inactive | inactive | inactive | inactive
8 | O=C1c2c(O)ccc(Nc3ccc(CCO)cc3)c2C(=O)c2c([N+](=O)[O-])ccc(O)c21 | inactive | inactive | inactive | inactive | – | inactive | – | – | – | inactive | – | – | 48.6 µM (active) | inactive | – | 43.6 µM (active) | inactive | – | 54.5 µM (active) | –
9 | C[C@@H]1C[C@H]2[C@@H]3CCC4=CC(=O)C=C[C@]4(C)[C@@]3(Cl)[C@@H](O)C[C@]2(C)[C@@]1(OC(=O)c1ccco1)C(=O)CCl | inactive | inactive | inactive | inactive | – | inactive | inactive | inactive | inactive | – | inactive | – | – | – | inactive | inactive | inactive | inactive | inactive | –
